Screening results from PubChem.
Only some compounds are listed: those with a hit (about 2.3% of all), similar ones and a draw of the others.
IDE inh: cellular human IDE inhibition. P14735. HEK cells, FAbetaB cleavage, fluorescence polarization. inhibition, % at 5.59 µM. actives 0.41% (n = 320,000). AID 434962;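 active means percent inhibition above the average of all tested compounds plus 3 SD, set per screening campaign, cut at about 16% in these data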;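 further: IDE supplied by intact live HEK cells; FP after avidin binding of uncleaved biotin substrate so inhibition keeps polarization high; 0% = DMSO wells and 100% = 60 µM reference IDE inhibitor Ii1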
Calb FLC: C. albicans growth modulation with fluconazole; C. albicans CaCi-2 (fluconazole-resistant clinical isolate) + fluconazole, Alamar Blue growth, 48 h; actives 0.57% (n = 300,000); growth inhibition, % (concentration not given with the values); AID 1979;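 active means growth inhibition above about 58% in most replicates, limit read from the data, passing the limit was not always enough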;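 further: all wells also contain fluconazole at 8 µg/ml as a sub-toxic cotreatment; 0% = median of DMSO wells and 100% = median of geldanamycin control wells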
TPT1 inhibitor: inhibitors of Candida albicans tRNA 2'-phosphotransferase TPT1; inhibition, % at 5 µM; recombinant caTPT1, FP RNA substrate dephosphorylation; AID 1962; actives 0.81% (n = 300,000);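 active means inhibition above the mean of all tested compounds plus 3 SD, set per screening campaign, cut at about 24% in these data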;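 further: plate controls were DMSO alone for no effect and ferristatin control at 100 nM for full effect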
Rin1-Abl PPI inh: inhibitors of human Rin1-Abl protein interaction. P00519+Q13671. actives 0.4% (n = 360,000). AID 588664. inhibition, % at 7.35 µM. TR-FRET Rin1/Abl binding, biochemical; in the data active means inhibition above about 5%, passing the limit was not always enough
Rpn11 inh: blocks the human proteasome subunit Rpn11. O00487. human 26S proteasome, Ub4-pepOG fluorescence polarization; 20S core pre-blocked with epoxomicin. inhibition, % at 20 µM. actives 0.59% (n = 360,000). AID 588493;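 active means inhibition at 20 µM, scaled to each plate's controls, above about 33%, limit read from the data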
IDE act: activators of human insulin-degrading enzyme in cells. P14735. HEK cells, FAbeta-B cleavage, fluorescence polarization; 0% vehicle, 100% cell-free pure enzyme wells. activation, % at 5.96 µM. actives 0.073% (n = 340,000). AID 493087;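 active means activation above the mean of all tested compounds plus 3 SD, set per screening campaign, cut at about 17% in these data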
Rin1-Abl confirm: confirmation of inhibitors of human Rin1-Abl interaction. shares compounds with Rin1-Abl PPI inh. TR-FRET Rin1-Abl binding, purified proteins. inhibition, % at 7.35 µM. actives 49% (n = 1,300). AID 602124; in the data active means inhibition above about 6.5%
GFP quench-1: quenches GFP fluorescence, counter-screen for Rin1-Abl inhibitors | shares compounds with Rin1-Abl PPI inh | inhibitors/quenchers counterscreen | inhibition, % at 6.75 µM | actives 8.5% (n = 1,300) | AID 602125; in the data active means inhibition above about 6.5%;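 further: ABL1-eGFP fusion protein alone without its partner RIN1-SBP; 0% = protein with vehicle and 100% = wells lacking protein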
GFP quench DR: counter-screen for Rin1-Abl inhibitors: GFP quenchers, dose response. 230 tested, under 10 active. shares compounds with Rin1-Abl PPI inh. IC50, µM. GFP fluorescence interference/quenching counterscreen;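 further: ABL1-eGFP fusion protein alone without its RIN1 binding partner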
GFP quench-2: quenches GFP fluorescence in Rin1-Abl counterscreen; shares compounds with Rin1-Abl PPI inh; GFP fluorescence quenching counterscreen, biochemical; IC50, µM; 25 tested, under 10 active
Numbers without * were called inactive; ? = inconclusive; · = no result given; ! = not confirmed by another sample. Unless noted, how the calls were made is not given here.

SMILES | IDE inh | Calb FLC | TPT1 inhibitor | Rin1-Abl PPI inh | Rpn11 inh | IDE act | Rin1-Abl confirm | GFP quench-1 | others
CN(C)c1ccc(-c2[nH][nH]c(=O)c2NC(=O)c2ccccn2)cc1 | · | · | · | 33.7* | 0.9 | · | 10.7* | 0.1
O=C(Nc1ccn(CCCN2CCN(c3ncccn3)CC2)c(=O)n1)OCc1ccccc1 | · | · | · | 8.5* | -9.6 | · | 10.6* | -0.9
CC1CCN(C(=O)c2[nH]cnc2C(=O)NC2CCN(C(=O)OC(C)(C)C)CC2)CC1 | -0.3 | · | · | 10.0* | -5.0 | -6.2 | 4.2 | -0.6
COc1cc2c(C(=O)NCc3ccc(C)o3)cn(CC(C)C)c(=O)c2cc1OC | 5.6 | 3.6 | -4.0 | 6.9* | -4.3 | 8.2 | -0.1 | -1.1
C=CCOC(=O)C1=C(C)NC(SCC(=O)N(CC)CC)=C(C#N)C1c1ccccc1 (stereo not drawn) | 0.7 | -1.3 | -2.1 | -0.3 | 0.6 | 14.3 | · | ·
C=CCOc1ccc(/C=N/NC(=O)C(=O)Nc2ccccn2)cc1OC | 4.5 | 39.1 | 0.1 | 6.5* | -3.9 | -8.7 | 13.9* | -1.1
CN(C)c1ccc(-c2[nH][nH]c(=O)c2NC(=O)c2ccc3ccccc3n2)cc1 | · | · | · | 35.5* | 17.9 | · | 10.1* | 2.9
CS(=O)(=O)N(CC(=O)Nc1ccc(S(=O)(=O)N2CCOCC2)cc1)c1ccccc1Br | 6.3 | -9.3 | -3.1 | 9.4* | -0.5 | 0.4 | -2.6 | 2.2
CN(C)CCCNc1nc2cc(-c3ccc(F)cc3)sc2c(=O)n1C | · | · | · | -4.9 | -5.1 | · | · | ·
Oc1ccc(C2CNCCc3c2cc(O)c(O)c3Cl)cc1 (stereo not drawn) | 6.1 | -18.5 | 0.6 | 18.4*! | -0.3 | -2.5 | 30.4* | 8.4*
CCN(CC)c1ncnc2c1ncn2[C@H]1CN(Cc2ccccc2)C[C@@H](CO)O1 | · | · | · | 0.1 | -3.1 | · | · | ·
COc1ccc(COC(=O)C2=C(C)NC(=O)NC2c2cccc(OC)c2OC)cc1 (stereo not drawn) | 0.8 | 27.5 | -0.2 | 7.2* | -9.8 | -6.1 | 2.6 | 0.5
COc1cccc(NS(=O)(=O)c2ccc3c(c2)C2C=CCC2C(c2ccc(C(=O)O)cc2)N3)c1 (stereo not drawn) | -4.7 | 12.0 | 16.7 | 11.5* | -15.0 | 2.0 | 2.7 | 7.1*
COc1cccc(CN(C)C(=O)c2cc(S(=O)(=O)N3CCCC3)ccc2C)c1OC | 5.6 | · | · | 8.9* | -3.2 | 2.8 | 3.7 | -1.1
Cc1ccc(/C=N/NC(=O)c2cc3c(ccc4ccccc43)o2)o1 | · | 2.9 | · | 3.0 | 2.8 | 3.6 | · | ·
CC(=O)C1=C(C)OC2(O)c3ccccc3C(=O)C12O (stereo not drawn) | 7.7 | 34.6 | -1.1 | 17.9* | 7.0 | · | 17.8* | -0.9 | GFP quench DR=>67.5
CCN(CC)CCCNC(=O)c1nn(-c2cccc(OC)c2)c(=O)c2ccccc12 | -1.0 | -19.9 | -5.1 | -1.7 | 0.2 | 2.4 | · | ·
COc1ccc(NC(=O)c2cc(-c3ccccc3)on2)cc1 | 5.8 | 9.6 | -3.3 | -1.6 | 3.4 | 4.1 | · | ·
CCCNC(=O)C(Cc1cccc(Cl)c1)NC(=O)c1ccccc1 (stereo not drawn) | 2.9 | · | · | 1.5 | -2.4 | 4.0 | · | ·
CC(C)(C)OC(=O)N1CCC(C(=O)Nc2cccc(C(=O)NC3CC3)c2)CC1 | · | · | · | -0.7 | -0.6 | 1.2 | · | ·
COc1ccccc1C(=O)Nc1ccc(C(=O)N2CCCCC2)cc1 | 0.1 | 2.1 | -3.5 | 14.1* | -8.8 | 3.8 | 12.8* | -0.3
CCN(Cc1ccccc1)C(=O)CN1C(=O)COc2ccc(S(=O)(=O)NC3CCCC3)cc21 | -2.2 | -1.2 | 5.6 | -2.2 | 0.5 | -4.8 | · | ·
CC(=O)C(C(C)=O)C1(O)C(=O)c2ccccc2C1=O | -1.9 | -3.2 | 1.6 | 23.2* | -3.2 | -0.3 | 18.7* | 0.1 | GFP quench DR=>67.6
CC[C@]12c3[nH]c4cc(-c5ccco5)ccc4c3CCN1C(=O)[C@@H](CC(=O)NCCC1=CCCCC1)C[C@@H]2C(=O)N1CCN(C(=O)c2ccco2)CC1 | · | · | · | -5.0 | 30.9 | -1.1 | · | ·
O=C(Nc1ccc(F)c(Cl)c1)C1CCCC1 | -4.3 | -7.0 | 0.5 | -0.8 | -0.3 | · | · | ·
SMILES | IDE inh | Calb FLC | TPT1 inhibitor | Rin1-Abl PPI inh | Rpn11 inh | IDE act | Rin1-Abl confirm | GFP quench-1 | others
Cn1c(=O)c2c(nc(-n3ccnc3)n2Cc2ccc(Cl)cc2Cl)n(C)c1=O | 8.3 | 0.0 | -2.0 | 71.6* | 2.9 | -6.3 | 67.6* | -0.4 | GFP quench DR=>67.5;GFP quench-2=>67.5
CCCCn1c(N)c(N(CCC(C)C)C(=O)C2CCN(C(=O)c3ccccc3C)CC2)c(=O)[nH]c1=O | -2.1 | -1.1 | -1.8 | 8.4* | -2.0 | 2.8 | -2.5 | -0.1
O=C(NCc1ccccc1)c1ccccc1Br | -9.9 | 28.6 | -2.8 | 7.8* | -1.4 | 4.8 | -2.7 | -1.4
Cc1ccc(CNC(=O)[C@H]2O[C@@H](n3cnc4c(N)ncnc43)[C@H](O)[C@@H]2O)o1 | · | · | · | 1.0 | -8.4 | · | · | ·
COCCN(C(=O)CNC(=O)c1ccco1)C(C(=O)NC1CCCC1)c1cccc(OC)c1 (stereo not drawn) | -1.6 | -2.8 | -1.2 | -0.9 | -1.3 | 6.6 | · | ·
CC1(C)C(=O)OC(c2c(F)c(F)c(F)c(F)c2F)C2(CCCCC2)C1=O (stereo not drawn) | 3.7 | 6.5 | -1.1 | 7.5* | 4.4 | 7.5 | -1.7 | 1.4
Cc1nn2c(-c3ccco3)nnc2c2ccccc12 | -1.7 | 20.5 | 4.3 | 10.2* | 1.4 | -5.5 | 14.3* | -2.6
O=C(c1ccco1)N1CCc2[nH]nc(-c3ccc(Cl)cc3)c2C1 | 2.1 | 2.0 | -1.1 | 15.6* | -1.0 | -2.8 | 0.7 | -0.8
O=c1c(CO)cc(CO)cc(CO)c1O | 2.2 | -0.5 | -0.8 | 30.6* | -16.2 | 1.7 | 29.8* | 12.5*
COc1ccc(C2CC(c3ccc(C)o3)=NN2C(C)=O)cc1 (stereo not drawn) | -9.1 | -14.0 | -0.8 | -0.8 | -0.2 | -4.0 | · | ·
Cc1ccc(NC(=S)N(CCCN2CCOCC2)Cc2cccnc2)cc1C | -2.2 | -15.0 | 0.4 | 12.4* | -2.7 | 0.3 | -1.6 | -1.0
O=C(Cc1cnn(-c2ccccc2)c1)c1ccc(O)c(O)c1O | 7.0 | ? | -1.2 | 12.7* | 2.4 | -6.0 | 2.4 | 11.2*
CCCS(=O)(=O)N1CCN(Cc2ccccc2[N+](=O)[O-])CC1 | -3.1 | 3.4 | -1.8 | 9.5* | 4.7 | -1.9 | -0.1 | 0.1
